HepG2 tox: HepG2 cytotoxicity, counter-screen for TGF-b inhibitors; Potency, µM (series often up to 46.1 µM), usual class: cytotoxic; actives 0.76% (n = 410,000); AID 588856; HepG2 CAGA-GFP viability, ATP luminescence, 18 h
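CellTiter-Glo luminescence gave cytotoxicity after 18 hours at 37 degrees C. The cells were HepG2 CAGA-GFP in 1% FBS DMEM, stimulated with 500 pg/mL TGF-beta after compound addition. %Activity was normalised to no-cell wells (complete cell-killing) and DMSO (no toxicity), and curves were fitted and classified.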
DT40 TDP1 no CPT: qHTS for Inhibitors of human tyrosyl-DNA phosphodiesterase 1 (TDP1): qHTS in cells in absence of CPT. DT40 Tdp1-/- hTDP1 cells, no CPT, ATP luminescence, 48 h. Potency, µM (top dose mostly 46.2 µM), usual class: inhibitors. actives 15% (n = 420,000). AID 686978, 2013; also: nearly all actives have a fitted effect of over 55% in size
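Readout: luminescence from CellTiter-Glo after 30 min in the dark at RT. Cells: DT40 Tdp1-/- with stable hTDP1, 400/well. Exposure: compounds alone, ≥48 hr, 37 °C.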
TDP1 cell CPT: growth inhibition of DT40 Tdp1-/-;hTDP1 cells with camptothecin (screen for TDP1 inhibitors) | chicken DT40 Tdp1-/-;hTDP1 cells + 20 nM CPT, ATP luminescence, 48 h | Potency, µM (series often up to 46.2 µM), most hits filed as inhibitors | actives 12% (n = 420,000) | AID 686979; also: nearly all actives have a fitted effect of over 55% in size
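Cell growth measured by CellTiter-Glo luminescence after a minimum 48 h, 37 C compound exposure with 20 nM CPT in Tdp1-knockout DT40 cells stably expressing hTDP1, seeded 400/well; qHTS titration format.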
ATXN2 expr inh: inhibitors of ATXN2 expression; HEK-293 ATXN2-luciferase reporter, luminescence, 24 h; Potency, µM (top dose mostly 57 µM), usual class: inhibitors; AID 1745845; actives 0.72% (n = 360,000); also: nearly all actives have a fitted effect of over 55% in size
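qHTS (up to 57 uM final) was run with 24 h compound exposure of reporter cells at 37 °C. Each well was multiplexed: SteadyGlo luminescence measured ATXN2-luciferase expression after a fluorogenic Gly-Phe-AFC viability readout (25 uM final).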
TGFb SMAD3 inh: inhibitors of TGF-b signaling | HepG2 CAGA-GFP TGF-b/SMAD3 reporter, GFP fluorescence, 18 h; TGF-beta stimulated, 500 pg/mL final | Potency, µM (top dose mostly 46.1 µM), hits mostly inhibitors | actives 1.2% (n = 410,000) | AID 588855; also: nearly all actives have a fitted effect of over 65% in size
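Read-out: total well GFP (ex488/em500-530) summed from mean per-cell fluorescence. Cells: HEPG2 CAGA-GFP, 1% FBS DMEM, 18 h at 37 degrees C with 500 pg/mL final TGF-beta. Unstimulated wells served as the full-inhibition control; stimulated DMSO wells = 0%.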
S2 tox: cell viability loss in ATXN counter-screen. actives 0.49% (n = 400,000). S2 cells (HEK-293 line with an ATXN2-luciferase reporter) viability, CellTiter-Fluor protease fluorescence, 24 h. Potency, µM (titrated, usually from 56.7 µM), usual class: cytotoxic; also: nearly all actives have a fitted effect of over 40% in size
Of the large screens only hits and unclear results are named; the others gave an inactive call. An excerpt weighted towards active compounds, which were near 17% of everything screened. Calls follow the shape of the dose curve; as a rule, active = well fitted curve in the direction sought with a large enough effect; inconclusive = small, poorly fitted or top-dose-only effect, or another doubt; inactive = no such curve, though single readings can be large; an effect the other way counts as inactive or inconclusive.

COCCOC(=O)c1c(NC(=O)COC(=O)Cc2cccc(OC)c2)sc(C(N)=O)c1C	none
COc1cccc(CN(C)C(=O)c2cc(S(=O)(=O)N3CCN(c4ccccc4)CC3)ccc2Cl)c1	DT40 TDP1 no CPT 16µM, TDP1 cell CPT 23µM, TGFb SMAD3 inh inconclusive
COc1ccccc1NC(=O)CN1CCOCC1	HepG2 tox 7.9µM
CCc1nnc(N2C(=O)c3cccc4cccc(c34)C2=O)s1	DT40 TDP1 no CPT inconclusive
Cc1nc2ccc(NC(=O)NC(=O)c3c(Cl)cccc3Cl)cc2o1	none
CC[C@@H]1CC=C[C@H]2[C@H]1C(=O)N(Cc1ccccc1)[C@H]2c1ccoc1	DT40 TDP1 no CPT 15µM, TDP1 cell CPT 16µM, ATXN2 expr inh inconclusive, TGFb SMAD3 inh 13µM (no result: S2 tox)
O=C(CSc1nc2ccc(Cl)cc2[nH]1)NCCc1ccccc1	DT40 TDP1 no CPT 21µM, TDP1 cell CPT inconclusive, TGFb SMAD3 inh inconclusive
CCc1nnc(NC(=O)c2ccc(S(=O)(=O)N(CC)Cc3ccccc3)cc2)o1	DT40 TDP1 no CPT 7.3µM, TDP1 cell CPT 12µM
COc1ccc(C(=O)/C(=C\c2ccco2)N2C=CC=CC2=C(C#N)C#N)cc1	DT40 TDP1 no CPT 0.65µM, TDP1 cell CPT 0.65µM, ATXN2 expr inh 14µM, TGFb SMAD3 inh 3.5µM (no result: S2 tox)
CC(=O)OC1CC[C@]2(C)C(CC(OC(C)=O)[C@@]3(C)C4=CC(=O)OC(c5ccoc5)[C@]4(C)CCC23)C1(C)C (stereo partly drawn)	DT40 TDP1 no CPT 21µM, TDP1 cell CPT inconclusive (no result: HepG2 tox, ATXN2 expr inh, TGFb SMAD3 inh, S2 tox)
CCOc1cc(/C=N/NS(=O)(=O)c2ccc(OC)cc2)ccc1OCCN1CCOCC1	none
Cc1cccc(-n2ncc(C(=O)NCc3ccco3)c2C2CCN(C(=O)OC(C)(C)C)CC2)c1	DT40 TDP1 no CPT inconclusive, TDP1 cell CPT 16µM, TGFb SMAD3 inh inconclusive (no result: ATXN2 expr inh, S2 tox)
Cc1cccc(-c2nn(-c3ccccc3)cc2C(=O)NCC(c2cccs2)N2CCOCC2)c1 (stereo not drawn)	DT40 TDP1 no CPT inconclusive, TDP1 cell CPT inconclusive, S2 tox inconclusive
COc1ccc(S(=O)(=O)N2CCOCC2)cc1NC(=O)Cc1ccccc1Cl	none
Cc1noc(C)c1NC(=O)N(C)C[C@H]1Oc2ccc(NC(=O)Nc3ccc4c(c3)OCO4)cc2C(=O)N([C@H](C)CO)C[C@@H]1C	none
Cc1cc(C(=O)COC(=O)c2ccc(O)cc2O)c(C)n1-c1ccc(OC(F)F)cc1	DT40 TDP1 no CPT 7.3µM, TDP1 cell CPT 21µM, TGFb SMAD3 inh inconclusive
COc1ccccc1NC(=O)CN1CCN(c2ccccc2F)CC1	DT40 TDP1 no CPT inconclusive, TDP1 cell CPT 21µM
CCOC(=O)Cn1ncc(-c2ccccc2)c1N	none
COc1ccc(CC(N)c2csc(Nc3cc(NCc4ccco4)ncn3)n2)cc1 (stereo not drawn)	HepG2 tox 11.2µM, DT40 TDP1 no CPT 13µM, TDP1 cell CPT inconclusive, ATXN2 expr inh inconclusive, TGFb SMAD3 inh inconclusive, S2 tox inconclusive
CC1CCc2c(sc3nnn(Cc4cccc(C(=O)OC(C)C)c4)c(=O)c23)C1 (stereo not drawn)	none
O=C(Nc1ccccc1)Nc1ccc(NC(=O)c2ccccc2O)cc1	none
O=C(NCc1ccco1)C(Cc1ccccc1)N1C(=O)c2ccccc2C1=O (stereo not drawn)	TDP1 cell CPT 21µM
CCN=C1S/C(=C\c2ccc(O)c(OCC)c2)C(=O)N1CC	DT40 TDP1 no CPT 20.6µM, TDP1 cell CPT 25.9µM
CCN1C(=S)N[C@@H](c2cccc(F)c2)C(C(=O)OC)=C1C	none
O=C(/C=C/c1ccc(S(=O)(=O)N2CCOCC2)cc1)NCc1ccccc1F	TDP1 cell CPT inconclusive
COc1ccc(NC(=O)CSCC(=O)N2CCN(C(=O)c3ccco3)CC2)cc1	none
